Hits are enriched below; roughly 4.9% of the tested compounds scored in any of these assays.
SKKanGAS inh – SKKanGAS growth inhibition; S. pyogenes SKKanGAS, kanamycin growth, BacTiter-Glo, 6 h; inhibition, % at 7.5 µM; 1.3% of 300,000 active; AID 1662;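 active = mean replicate score, as percent of positive control median, at least 50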;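 also: strain carries kanamycin resistance gene driven by streptokinase promoter and grows in 40 µg/ml kanamycin; loss of luminescence reflects streptokinase promoter inhibition or plain growth inhibition; 0% = median of DMSO wells and 100% = positive control at its reference dose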
NLRP3 yeast inh – NALP3 inhibition in yeast. 0.39% of 330,000 active. Yeast reconstituted NLRP3/ASC/caspase-1, beta-gal luminescence, 24 h. AID 2825. inhibition, % at 10 µM;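 active = inhibition of 50% or more; inactive = inhibition below 50%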;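 also: plate controls were induced DMSO wells for no effect and uninduced yeast grown without galactose for full effect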
tim23-1 inh – tim23-1 yeast growth inhibition; S. cerevisiae tim23-1 growth, BacTiter-Glo luminescence, 24 h; inhibition, % at 20 µM; 1.3% of 330,000 active; AID 463212;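 active = growth inhibition of the mutant yeast at or above 50%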;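 also: temperature-sensitive mutant grown at 25 °C; plate controls were DMSO-treated mutant yeast for no effect and medium wells lacking yeast for full effect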
tim10-1 inh – inhibits growth of tim10-1 mutant yeast; AID 463190; S. cerevisiae tim10-1 ts strain growth, BacTiter-Glo, 24 h; 2.2% of 330,000 active; inhibition, % at 20 µM;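 active = inhibition of at least 40%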;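 also: mutant grown at 25 °C; 0% = DMSO wells with yeast and 100% = wells holding no yeast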
NALP1 yeast inh – inhibitors of NALP1 inflammasome in yeast; S. cerevisiae NALP1/ASC/caspase-1 growth, X-gal OD620, 72 h; inhibition, % at 10 µM; 0.61% of 280,000 active; AID 2071; in the data active = inhibition mostly above about 24%, no sharp cut-off; inactive = mostly below about 32%
TIM10 inh – growth inhibitors of TIM10 yeast strain; AID 463195; 1.4% of 330,000 active; S. cerevisiae TIM10 strain growth, BacTiter-Glo luminescence, 24 h; inhibition, % at 10 µM;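 active = inhibition of 40% or more at the single tested concentration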;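 also: wild-type TIM10 isogenic control strain grown at permissive 25 °C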
tim10-1 conf – tim10-1 yeast growth inhibition, confirmed; shares compounds with tim10-1 inh; S. cerevisiae tim10-1 ts strain growth, BacTiter-Glo, 24 h; inhibition, % at 20 µM; 56% of 7,400 active;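 active = inhibition of yeast growth at or above a set limit in either of two repeat tests at 20 µM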;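 also: tim10-1 mutant grown at permissive 25 °C to find synthetic lethal compounds; 0% = DMSO yeast wells and 100% = medium wells without yeast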
Starred values were filed as active, the others as inactive; / = no result given.

SMILES | SKKanGAS inh | NLRP3 yeast inh | tim23-1 inh | tim10-1 inh | NALP1 yeast inh | TIM10 inh | tim10-1 conf
COc1ccc2nc(NC(C)=O)sc2c1 | 8 | 5 | 13 | 14 | 4 | 2 | /
Cc1ccc(NC(=O)c2sc3nc(C)nc(N4CCN(c5ccccn5)CC4)c3c2C)c(C)c1 | 29 | 10 | 33 | 16 | -2 | 16 | /
COc1cccc(CNC(=O)CCCn2nc(C)c3c(C)n(-c4ccc(C)cc4)nc3c2=O)c1OC | 2 | -3 | 32 | 45* | 17 | 16 | 14
COC(=O)/C(C#N)=C/c1c[nH]c2ccccc12 | -7 | 43 | 18 | -14 | -1 | -5 | /
N/C(=N\OC(=O)c1cccc2ccccc12)c1ccncc1 | -5 | -7 | 28 | 49* | 0 | 29 | 40*
CN1C(=O)/C(=C/c2cccc(Cl)c2)Sc2ccc(C(=O)N3CCCC3)cc21 | -1 | 14 | 33 | 52* | -1 | 10 | 10
BrC(=C\c1ccccc1)/C=N/Nc1nc2ccccc2[nH]1 | 29 | 4 | 44 | 54* | 10 | 36 | 32*
CC(C)(C)NC(=O)CSc1ncnc2c1nnn2Cc1ccccc1Cl | -4 | 1 | 26 | 48* | 0 | 16 | 26
CCc1ccc2nc3nc(C)cc(C)c3c(N)c2c1 | 1 | 10 | 8 | 47* | 12 | 36 | 41*
CCCCN(Cc1nc2ccccc2c(=O)[nH]1)C(=O)COc1ccc(F)cc1Cl | / | 11 | -6 | 13 | / | 5 | /
CCOC(=O)[C@H]1[C@H]2COc3ccccc3[C@@H]2N2C(=O)c3ccccc3NC(=O)[C@@]12C | / | 13 | 18 | 14 | / | 9 | /
CC(C)(C)NC(=O)NC(=O)COc1ccc(Br)cc1Br | -9 | 20 | 48 | 46* | 32 | 19 | 34*
Cc1cc2nc(Sc3c([N+](=O)[O-])nc(C)n3Cc3ccccc3)[nH]c2cc1C | 0 | 19 | 37 | 43* | 14 | 25 | 39*
O=C(OCC(=O)c1c[nH]c2ccccc12)c1cccc([N+](=O)[O-])c1 | / | 25 | 11 | -5 | / | 1 | /
Cc1cccc(C)c1NC(=O)C(c1ccc(Cl)cc1Cl)N1CCCCC1 (stereo not given) | 6 | 11 | -3 | 42* | 2 | 18 | 23
COc1ccccc1N1CCN(C(=O)c2ccc3[nH]c4c(c3c2)CCCC4)CC1 | 7 | 26 | 41 | 40 | 44 | 28 | /
O=C(CN1C(=O)C(=O)N(C2CCCC2)C1=O)Nc1ccc(Cl)cc1C(F)(F)F | / | 8 | 11 | 5 | / | -3 | /
COc1ccc2nc3sc(C(=O)N4CCN(C)CC4)cc3cc2c1 | 1 | 21 | 5 | -20 | 5 | 11 | /
O=C1/C(=C/c2ccccc2)SC(=S)N1CC(=O)N1CCCCC1c1cccnc1 (stereo not given) | 4 | 16 | 47 | 47* | 13 | 17 | 16
C=CCN(C(=O)c1cccc(S(=O)(=O)N2CCN(C)CC2)c1)c1nc(-c2ccccc2)cs1 | -2 | 3 | 48 | 50* | 0 | 31 | 41*
CC(Oc1ccc(Br)cc1)C(=O)Nc1cc(S(=O)(=O)N2CCOCC2)ccc1N1CCCC1 (stereo not given) | 3 | 1 | -2 | 2 | / | 3 | /
N#CCCN(Cc1ccccc1)C(=S)NC(=O)c1ccccc1 | -3 | 12 | 33 | 40* | 25 | 38 | 28
COCCCNC(=S)N/N=C/c1ccc2c(c1)OCO2 | -1 | -4 | 35 | 41* | 20 | 24 | 14
CCCCC(=O)NC(=S)Nc1ccc(NC(=O)C(C)C)c(OC)c1 | 8 | -9 | 31 | 43* | 19 | 17 | 21
NC1=NC(=O)C(CC(=O)Nc2ccc3c(c2)OCO3)S1 (stereo not given) | 10 | 11 | 4 | -1 | 5 | -11 | /
SMILES | SKKanGAS inh | NLRP3 yeast inh | tim23-1 inh | tim10-1 inh | NALP1 yeast inh | TIM10 inh | tim10-1 conf
Cc1[nH]c2ccccc2c1C(c1ccccn1)N1CCCC1 (stereo not given) | -1 | 9 | 4 | -1 | -16 | 5 | /
O=c1c2[nH]cnc2n(-c2cccc(F)c2)c(=O)n1Cc1ccccc1 | -2 | 15 | 6 | 13 | 9 | 19 | /
CCC1Nc2ncnc(N3CCCCC3)c2N(Cc2ccc(Cl)cc2)C1=O (stereo not given) | / | 16 | 46 | 15 | / | 19 | /
Cc1ccc(Cn2c(=S)[nH]c3ccc(N4CCOCC4)cc3c2=O)o1 | 9 | 6 | 14 | 46* | 10 | 15 | 22
Cc1nc(-c2ccccn2)sc1C(=O)Nc1ccc(Cl)c(Cl)c1 | 23 | 18 | -3 | 47* | 8 | 35 | 29*
CO/N=C/CC(=O)c1ccc(-c2ccccc2)cc1 | -1 | 48 | 39 | 25 | 7 | 24 | /
O=C(CN1CCOCC1)N/N=C/c1c(O)ccc2ccccc12 | 18 | 28 | 49 | 46* | 4 | 22 | 5
c1ccc2sc(-c3ccc4c(c3)OCO4)nc2c1 | / | 23 | 28 | 45* | -14 | 9 | 46*
O=C(CC1CS(=O)(=O)CC1CC(=O)Oc1ccccc1F)Oc1ccccc1F (stereo not given) | 2 | 4 | 34 | 44* | 28 | 15 | 22
C/C(=C\c1cc2ccccc2o1)C1Nc2cccc3cccc(c23)N1 | / | 19 | 43 | 38 | / | 21 | /
Cc1onc(-c2ccccc2)c1C(=O)OCc1nnc(-c2ccccc2)o1 | -6 | 33 | 20 | 2 | / | -27 | /
O=C1C2C(c3ccccc3)CC=CC2[C@H](c2ccoc2)N1Cc1ccccc1 (stereo not given in full) | 13 | 14 | 8 | 34 | -1 | 12 | /
c1ccc(Oc2nc(N3CCOCC3)nc(N3CCOCC3)n2)cc1 | -4 | 23 | 26 | 19 | 4 | 7 | /
Cc1cccnc1Oc1ncccc1N | -2 | 6 | 4 | 0 | / | 8 | /
CCOc1cccc(/C=N/Nc2ccc(S(=O)(=O)N(CC)CC)cn2)c1O | 91* | -7 | 20 | 41* | 21 | 28 | 27
CNc1sc(C(=O)c2cccs2)c(N)c1-c1nc2ccccc2s1 | 20 | 44 | 45 | 48* | -17 | 31 | 48*
N#C/C(C(=O)N1CCCCC1)=C1/N=C(NC(=O)c2ccc(F)cc2)c2ccccc21 | -5 | 13 | 29 | 44* | 0 | 15 | -3
S=C(Nc1ccc(Cl)cc1)c1nc2ccccc2[nH]1 | 76* | 9 | 36 | 49* | 16 | 38 | 36*
Cc1oc(-c2cccc(Cl)c2)nc1CS(=O)(=O)CC(=O)NC1CCCC1 | -1 | 10 | 13 | 14 | 29 | 10 | /
